Assay outcomes from PubChem BioAssay.
The list is not random: actives were taken first. Their share in the collection is about 19%.
DT40 TDP1 CPT: qHTS for Inhibitors of human tyrosyl-DNA phosphodiesterase 1 (TDP1): qHTS in cells in presence of CPT. AID 686979, 2013. chicken DT40 Tdp1-/-;hTDP1 cells + 20 nM CPT, ATP luminescence, 48 h. Potency, µM (highest dose often 46.2 µM), usual class: inhibitors. 12% of 420,000 active; further: nearly all actives have a fitted effect of over 55% in size
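Cell growth measured by CellTiter-Glo luminescence after a minimum 48 h, 37 C compound exposure with 20 nM CPT in Tdp1-knockout DT40 cells stably expressing hTDP1, seeded 400/well; qHTS titration format.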
TDP1 cell noCPT: qHTS for Inhibitors of human tyrosyl-DNA phosphodiesterase 1 (TDP1): qHTS in cells in absence of CPT. AID 686978, 2013. DT40 Tdp1-/- hTDP1 cells, no CPT, ATP luminescence, 48 h. Potency, µM (series often up to 46.2 µM), usual class: inhibitors. 15% of 420,000 active; further: nearly all actives have a fitted effect of over 55% in size
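Cells were dispensed at 400 per well, compounds added by pin tool, plates incubated ≥48 hr at 37 °C, then CellTiter-Glo added for 30 min at room temperature before luminescence reading. Line: DT40 Tdp1-/- complemented with hTDP1; camptothecin omitted.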
HT1080 IDH1KD tx: qHTS for induction of synthetic lethality in tumor cells producing 2HG: qHTS for the HT-1080-IDH1KD cell line | Potency, µM (titrated, usually from 46.1 µM), most hits filed as cytotoxic | 2% of 360,000 active | HT-1080 IDH1 knockdown viability, ATP luminescence, 48 h
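% activity derives from luminescence (CellTiter-Glo), normalised to DMSO and no-cell wells. HT-1080-IDH1KD cells, 750/well, had 48 h compound exposure at 37 °C.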
HT1080-NT tox: qHTS for induction of synthetic lethality in tumor cells producing 2HG: qHTS for the HT-1080-NT fibrosarcoma cell line; HT-1080-NT fibrosarcoma viability, CellTiter-Glo ATP luminescence, 48 h; Potency, µM (titrated, usually from 46.1 µM), actives largely listed as cytotoxic; AID 686970, 2013; 1.6% of 360,000 active;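 further: NT is the 2HG producing partner of a matched IDH1 knockdown line; nearly all actives have a fitted effect of over 55% in size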
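Viability of the 2HG-overproducing fibrosarcoma line after 48 hours of compound exposure at 37 degrees C was determined by luminescence with CellTiter-Glo, and concentration-effect curves were then fitted and categorized.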
IL-1B inflam inh: qHTS for Inhibitors of Inflammasome Signaling: IL-1-beta AlphaLISA Primary Screen | THP-1 LPS/ATP IL-1B secretion, AlphaLISA, 16 h; hits give low values | activity change, % at 57.5 µM | 4.7% of 360,000 active; in the data active means activity change below about -50%; inconclusive means mostly about -30% to -49%
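Secreted IL-1B measured by AlphaLISA bead assay after 16 h compound exposure of THP-1 cells; compounds (final up to 57.5 uM) added 1 h before LPS (250 ng/mL) and ATP (1.25 mM) stimulation; lower signal means less secretion.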
A number is an active result; n = inactive; u = inconclusive; x = no result given; [ ] = another dose, or the depositor's remark. Unless noted, the call rests on the fitted dose curve; in most records, active means well fitted curve in the direction sought with a large enough effect; inconclusive means small, poorly fitted or top-dose-only effect, or another doubt; inactive means no such curve, though single readings can be large; an effect the other way counts as inactive or inconclusive.

SMILES	DT40 TDP1 CPT	TDP1 cell noCPT	HT1080 IDH1KD tx	HT1080-NT tox	IL-1B inflam inh
CCC1=NN(C(=O)c2ccc(C)cc2)C(O)(c2ccc(Br)cc2)C1 (stereo not drawn)	u	u	n	n	n
O=C(NCc1ccco1)c1ccc(COc2cc(Cl)ccc2Cl)cc1	u	u	n	n	n
Cc1cccc(-n2cc3c(=O)n(C)c(=O)n(C)c3c2)c1	n	n	n	u	n
COc1ccccc1Nc1nnc(SCc2nnc(-c3cc(OC)c(OC)c(OC)c3)o2)s1	21µM	21µM	n	n	n
Cc1ccc(-n2nnc(-c3cccnc3)n2)cc1	u	u	n	n	n
O=C(NCC1CCCO1)c1cc(S(=O)(=O)N2CCCC2)c(Cl)cc1Cl (stereo not drawn)	n	n	n	n	n
CC(=O)c1nn(-c2cccc(Br)c2)cc1C(=O)c1ccc(Cl)cc1	u	7.31µM	u	u	n
COc1ccc(NC(=O)c2c(NCc3ccc(C)o3)sc3c2CCCCC3)c(OC)c1	9.2µM	18µM	x	x	x
Fc1cccc(NC(=S)NC2CCCCCCC2)c1	23.1µM	u	n	n	u
O=C(NCc1ccco1)c1c2c(nc3ccccc13)CCC2	14.6µM	20.6µM	n	n	n
CC1CCCC(C)N1CC(O)Cn1c2ccccc2c2ccccc21 (stereo not drawn)	1.8µM	2.6µM	n	n	n
CC(C)c1ccc(OCc2ccc(C(=O)N3CCN(c4ccccn4)CC3)cc2)cc1	u	21µM	u	u	n
Cc1ccc(S(=O)(=O)C2(C(=O)Nc3ccc(C)c(Cl)c3)CC2)cc1	n	u	x	x	x
Cc1noc(NS(=O)(=O)c2cccc3c(N(C)C)cccc23)c1C	n	n	x	x	x
Cc1cc(C)n(Cc2ccc(C(=O)Nc3cccc(Br)c3)o2)n1	n	u	n	n	u
COc1ccc(Cc2nn3c(-c4ccccc4OC)nnc3s2)cc1	n	u	n	n	n
CCn1ncc(/C=N\NC(=O)c2ccc3c(c2)c(C)c(C)n3Cc2ccccc2)c1C	n	u	u	u	n
COc1ccccc1C(CNC(=O)c1cc(C)nc2ccccc12)N(C)C (stereo not drawn)	n	n	n	n	n
O=C(O)c1sc2cc(C(F)(F)F)cnc2c1-c1ccccc1	n	n	n	n	n
COc1ccc(C)cc1NC(=O)c1sc2nc(-c3ccc(F)cc3)cn2c1C	n	n	x	x	x
Cc1nc2nc(NC(=O)c3ccc(F)cc3)[nH]n2c(=O)c1Cc1ccccc1	n	n	x	x	x
COc1ccc(N2CCC(CNC(=O)Nc3ccccc3)C2)cc1 (stereo not drawn)	n	u	n	n	n
CCN(c1ccccc1)S(=O)(=O)c1ccc(Cl)c(NC(=O)COC(=O)C2CC2C)c1 (stereo not drawn)	n	n	n	n	n
COc1cccc(-c2nc3nc(C)cc(C)n3c2Nc2c(C)cccc2C)c1	u	u	n	n	n
Cc1ccc(NC(=O)CN(C)C(=O)Cc2ccc(Cl)c(Cl)c2)cc1	29.1µM	u	u	n	n
SMILES	DT40 TDP1 CPT	TDP1 cell noCPT	HT1080 IDH1KD tx	HT1080-NT tox	IL-1B inflam inh
CCn1c(CSc2nc3ccccc3s2)nnc1SCC(=O)c1ccc(Cl)cc1	16µM	21µM	u	n	n
COc1ccc(-n2c(=O)/c(=C\c3cccs3)s/c2=C(/C#N)C(=O)NCCN2CCOCC2)cc1	13µM	u	n	n	n
CC(=O)Nc1ccc(C(=O)N2CCCC(c3nc(SCc4ccccn4)ncc3C)C2)cc1 (stereo not drawn)	n[9.04 µM]	n	x	x	x
O=C1NC(=S)N/C1=C/c1cc2c(cc1[N+](=O)[O-])OCO2	4.11µM	0.581µM	n	n	n
CCOC(=O)CN1C(=O)CCSc2ccc(Cl)cc21	n	n	n	n	n
Cc1cc(C)nc(N2CCN(c3ccc(F)cc3)CC2)n1	n	n	n	n	n
COc1cccc(OCCOc2c(OC)cccc2OC)c1	n	u	n	n	-60
O=C(Nc1ccc(-n2cccn2)cc1)C1CCCCN1Cc1cccc2cccnc12 (stereo not drawn)	u	u	u	u	-50
C=C(C)c1cccc(C(C)(C)NC(=O)Nc2cc(C)ccn2)c1	u	u	n	n	n
COc1cc(/C=N\NS(=O)(=O)c2ccccc2)cc(OC)c1OC	n	n	n	n	n
COc1ccccc1C(=O)NCCC(=O)Nc1nc2ccccc2[nH]1	n	u	n	n	u
O=C(CCNc1ccc(F)c(Cl)c1)c1ccco1	3.7µM	6.5µM	u	u	-101
O=C(/C=C\c1cn(-c2ccccc2)nc1-c1ccc2c(c1)OCCO2)N1CCOCC1	u	10µM	n	n	n
Cc1cc2cc(C)c3nnc(SCC(=O)Nc4ccc(S(=O)(=O)N5CCCCC5C)cc4)n3c2cc1C (stereo not drawn)	u	10.3µM	n	n	n
CCOc1ccc(CCNC(=O)CSC(=S)N2CCCC2)cc1OCC	20.6µM	u	n	n	n
COc1cc(NC(=O)CN2C(=O)NC(CC(C)C)C2=O)cc(OC)c1OC (stereo not drawn)	n	n	n	n	n
COC(=O)c1scc(-c2ccc(C)cc2)c1S(=O)(=O)Nc1cccc(C(F)(F)F)c1	u	n	x	x	x
Cc1cc(NC(=O)CSc2nc(-c3ccco3)cc(C(F)(F)F)n2)n(-c2ccccc2)n1	4.1µM	4.1µM	u	u	n
COc1ccc(C(=O)N/C(=C\c2cccc3ccccc23)C(=O)N2CCN(C)CC2)cc1	u	18.4µM	n	n[9.24 µM]	u
COc1ccc(CNCC(O)(c2ccccc2)c2ccc(F)cc2)cc1OC (stereo not drawn)	u	15µM	n	n	-88
OC(Cc1ccnc2ccccc12)C(Cl)(Cl)Cl (stereo not drawn)	u	10µM	n	n	n
